Experimental data published in PubChem BioAssay AID430 (Sanford-Burnham Center for Chemical Genomics, 2006).
In all, about 63,000 compounds went through this assay and about 1,100 (1.7%) were called active. What follows is part of a selection rich in actives, with near analogues and random picks from the rest. Potency and affinity values are given separately. A number with no mark means an inactive call. Rule as the data show it: active = cytotoxicity above about 50%; inactive = the rest.

Assay: cytotoxicity in HPDE-C7 cells, cell-based, fluorescence, HTS (AID 430);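 also: cells exposed to compound for 48 hours before viability readout; 0% = vehicle and 100% = reference cytotoxic drug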
Details: HPDE-C7 pancreatic duct cells viability, at 10 µM, active compounds read high

SMILES	cytotoxicity
O=C(Nc1ccc2snnc2c1)N1CCN(c2ccccc2)CC1	-24.9%
O=C(NCCCN1CCOCC1)c1c(F)cccc1F	18.7%
Nc1c(C(=O)NC2CCCC2)sc2nc(-c3cccs3)ccc12	10.5%
Cn1cc(S(=O)(=O)Cc2ccc(F)cc2)c2ccccc21	8.8%
CCOC(=O)c1c(C)oc2ccc(NS(=O)(=O)c3ccc4c5c(cccc35)C(=O)N4)cc12	64.4% (active)
Cc1ccc(-n2c(Cn3cnc4ccccc43)nnc2SCC(=O)O)cc1	-16.2%
CC1=C(C(=O)Nc2ccccc2)C(c2ccncc2)C(C#N)=C(SCC(=O)NC2CC2)N1 (stereo unspecified)	-16.3%
O=C(CCS(=O)(=O)c1ccccc1)Nc1nc2c(s1)COc1ccccc1-2	98.3% (active)
COc1ccc(CCNC(=O)Cn2c(=O)n(Cc3ccco3)c(=O)c3ccc(Cl)cc32)cc1OC	13.9%
CC(=O)O[C@H]1C(=O)[C@]2(C)[C@H]([C@H](OC(=O)c3ccccc3)[C@]3(O)C[C@H](OC(=O)[C@H](O)[C@@H](NC(=O)c4ccccc4)c4ccccc4)C(C)=C1C3(C)C)[C@]1(OC(C)=O)CO[C@@H]1C[C@@H]2O	72% (active)
CC(=O)C1=C(O)C(=O)N(Cc2cccnc2)C1c1ccc(Cl)cc1Cl (stereo unspecified)	-17.4%
Clc1cc(Cl)c2nc(N3CCCCC3)sc2c1	-1.2%
Cc1ccc2cc(CN(Cc3ccc(F)cc3)Cc3nnnn3C3CCCC3)c(=O)[nH]c2c1	23.4%
CCSc1nc(N)c2c3c(sc2n1)CN(C)CC3	-22%
O=C(Cn1ncc2c(=O)oc3ccccc3c21)N1CCc2ccccc2C1	-15.7%
O=C1CC(N2CCOCC2)C(=O)N1CCc1ccccc1 (stereo unspecified)	5.1%
Cc1ccc(C(C(=O)NC2CCCCC2)N(Cc2cccnc2)C(=O)C2COc3ccccc3O2)o1 (stereo unspecified)	-11.7%
O=C(c1ccc(COc2ccc(Cl)cc2)o1)N1CCN(Cc2ccc3c(c2)OCO3)CC1	69.1% (active)
CCN=C1SC(C(=O)NCCc2ccccc2)CC(=O)N1CC (stereo unspecified)	5.8%
O=C(NCc1cccnc1)C1CC(c2ccc(F)cc2)=NO1 (stereo unspecified)	-10.8%
Cc1nc(Nc2ccccc2)[nH]c(=O)c1CCC(C)C	-16.8%
O=C(Cn1nnc(-c2ccc(N3CCOCC3)cc2)n1)OC1CCCCC1	-25.2%
C=CCOC(=O)C1=C(C)NC(SCC(=O)Nc2ccc(C)c(Cl)c2)=C(C#N)C1c1ccco1 (stereo unspecified)	0.2%
COC(=O)CSc1nnc(-c2ccc(OC)cc2OC)o1	3.4%

SMILES	cytotoxicity
CCCn1c(C)nc2c(c1=O)c1nc3ccccc3nc1n2-c1ccc2c(c1)OCCO2	51.4% (active)
Cc1cc(NC(=O)CCC(=O)N(c2ccccc2)C(C(=O)NCC2CCCO2)c2cccnc2)no1 (stereo unspecified)	-0.6%
O=C(Nc1ccc(OC(=O)c2ccco2)cc1)c1ccco1	-10.9%
Cc1nc2oc3c(NCC4CCCO4)ncnc3c2c2c1COC(C)(C)C2 (stereo unspecified)	-3.9%
COc1ccc2c(c1)[nH]c1c(=O)n(CCN3CCCC3)cnc12	-19.4%
COc1ccc(C(=O)OCCN2C(=O)c3ccccc3C2=O)cc1	-2.8%
O=C(Nc1ccon1)c1ccc2c(c1)OCO2	-3.5%
COc1ccc(NC2=CC(=O)CC(C)(C)C2)cc1OC	-19.2%
CCOC(=O)N1CCN(c2c(N3CCc4ccccc4C3)c(=O)c2=O)CC1	-10.2%
Cc1nn(CC(O)Cn2c3c(c4ccccc42)CCN(C)C3=O)c(C)c1Br (stereo unspecified)	-4.2%
CC(C)(C#CCN1CCCC1)OCCC#N	-16.7%
N#CC(C#N)=c1ccc2c(c1)N1C3=C(CCCC3)CC3CCCCC31N=2 (stereo unspecified)	72% (active)
Cc1noc(C)c1S(=O)(=O)N(CC(=O)N1CCn2c1nc1ccccc12)c1ccc(C(C)C)cc1	8.7%
CCN1CCN(c2ncc(C(=O)N3CCCc4ccccc43)c3ccccc23)CC1	-18.1%
CCCn1c(SCC(=O)Nc2nnc(CC)s2)nnc1-c1ccco1	-5%
COc1ccc(-n2nc3c(c2NC(=O)c2cc4ccccc4oc2=O)CS(=O)(=O)C3)cc1	-14.8%
CC1CN(c2nc3ccccn3c(=O)c2/C=C(\C#N)S(=O)(=O)c2ccccc2)CC(C)O1 (stereo unspecified)	-12.3%
CCSC1=C(C#N)C(c2cccs2)C(C(=O)OC)=C(C)N1 (stereo unspecified)	13.4%
COc1ccc(NC(=O)CNc2cccc(C#N)c2)cc1Cl	2.9%
CCN(CCCNC(=O)CC(C(=O)N1CCc2ccccc21)n1ccnc1)c1ccccc1 (stereo unspecified)	-6.9%
COc1cccc(-c2nc(N3CCCCC3C)c3ccccc3n2)c1O (stereo unspecified)	53% (active)
COc1cc(S(=O)(=O)N2CCCCC2)ccc1NC(=O)c1ccc(F)cc1	-7.1%
CC(NC(=O)NCC1CCCO1)(C(F)(F)F)C(F)(F)F (stereo unspecified)	-16%
COc1ccc(CNC(=O)c2cc(-c3cccs3)on2)cc1	2.4%

SMILES	cytotoxicity
CCCCNc1ncnc2c1cnn2-c1ccccc1	65% (active)
C/C=C/COC(=O)c1[nH]c2c(c1C)C(=O)CC(c1ccc(N(C)C)cc1)C2 (stereo unspecified)	11.6%
CCOc1ccc(OCC)c(NC(=O)CCn2cccc2)c1	7.1%
CCOC(=O)C1=C(c2ccccc2)Nc2ncnn2C1c1ccccn1 (stereo unspecified)	-3.2%
Cc1cc2c(c(=O)n1CCN(C)C)C(c1ccc(Cl)cc1)C(C#N)=C(N)O2 (stereo unspecified)	-13.8%
Oc1ccccc1-c1cc(-c2ccccc2Cl)[nH]n1	-4.7%
CCc1cc2c(=O)c(-c3nc4ccccc4[nH]3)coc2cc1OC(=O)N1CCOCC1	-31.2%
O=C(NCc1ccc(F)cc1)c1noc2c1CCCC2	-10.3%
COc1ccc(S(=O)(=O)N(CC(=O)O)c2ccc(C)cc2)cc1	-20.8%
COc1cccc(-c2nn3c(-c4ccco4)nnc3s2)c1	-0.7%
N=c1c(C(=O)NCc2ccccc2)cc2c(=O)n3ccccc3nc2n1Cc1ccco1	1.8%
CCOC(=O)CC(=O)CSc1nc(N)c(C#N)c(-c2ccc(F)cc2)c1C#N	5.6%
COc1ccc(CCN(Cc2nc3ccccc3c(=O)[nH]2)C(=O)c2ccco2)cc1OC	-3%
C(=N\n1cnnc1)/c1cccc(OCCOc2ccccc2)c1	2.1%
CC1CC(C)CN(S(=O)(=O)c2ccc(C(=O)Nc3nnc(-c4cccs4)o3)cc2)C1 (stereo unspecified)	69.8% (active)
Cn1c(=O)c(NCCO)c2c3c(cccc31)C(=O)c1ccccc1-2	-8.4%
CSc1nc(NCc2ccco2)c2c3c(sc2n1)CN(C)CC3	-21.3%
CCOC(=O)Cc1c(C)c2ccc(N(CC)CC)cc2oc1=O	-17.8%
Cc1occc1C(=O)NCc1ccc2c(c1)OCO2	42.9%
CC(=O)Nc1ccc(S(=O)(=O)N2CCC(c3nc4ccccc4[nH]3)CC2)cc1	6.7%
COCCn1c(SCC(=O)N2CCCC2)nnc1-c1ccoc1C	5.7%
O=C(NCc1ccco1)c1cc2ccccc2c(=O)o1	-3.4%
O=C(CCCn1c(=S)[nH]c2ccccc2c1=O)N1CCOCC1	-24.3%
O=C(Nc1cc(C(F)(F)F)ccc1N1CCOCC1)c1cccnc1	4.3%

SMILES	cytotoxicity
Cn1c(=O)c2c(nc(SCCN3CCOCC3)n2Cc2ccc(F)cc2)n(C)c1=O	3.9%
Cc1cc(C)nc(N2CCC(CNC(=O)CCc3ccccc3)CC2)n1	-11.3%
CCOc1ccc(CCNC(=O)C2CCN(c3nn4c(=O)cc(C)nc4s3)CC2)cc1OCC	-6.6%
CCN1CCN(C(=O)C2CCN(Cc3nc(-c4cccc(Cl)c4)oc3C)CC2)CC1	9.2%
Cc1ccc(C(=O)NCCn2cc(SCC(=O)Nc3nnc(C)s3)c3ccccc32)cc1	-2%
Cc1ccc(S(=O)(=O)N(CCC#N)CCN2CCCC2)cc1	-4.9%
CCNc1nc(N2CCCCC2)nc(-n2nnc(C(=O)OCC)c2C)n1	-22.1%
Cc1cc(SCC#N)n2nc(C)c(-c3ccccc3)c2n1	-24.7%
COCC(=O)Nc1nc2n(n1)C(c1ccc(OC)cc1)CC(c1ccc(OC)cc1)N2 (stereo unspecified)	2.7%
CCC(C)n1ncn(-c2ccc(N3CCN(c4ccc(OCC5COC(Cn6cncn6)(c6ccc(Cl)cc6Cl)O5)cc4)CC3)cc2)c1=O (stereo unspecified)	65.7% (active)
O=C(CN1CCN(C(=O)c2ccco2)CC1)Nc1ccc2c(c1)OCCO2	-13.8%
C=CCn1c(O)c(C2=c3ccccc3=NC2=O)sc1=Nc1ccc(O)cc1	111% (active)
COc1ccc(OCC(=O)Nc2ccc3c(c2)nc(CCN2CCOCC2)n3C)cc1	10.7%
CSc1nc(SCC(=O)NCc2ccco2)c2c3c(sc2n1)COC(C)(C)C3	51% (active)
CC(=O)OCCNc1cc(N2CCN(C)CC2)c2noc3c2c1C(=O)c1ccccc1-3	7.3%
FC(F)(F)c1cc(-c2cccs2)nc(N2CCOCC2)n1	-7.3%
O=C(Nc1nnc(-c2cccs2)o1)c1cccc(F)c1	41.3%
CCOC(=O)/C=C1\SCC(=O)N1CC(=O)Nc1ccccc1OC(F)F	2.3%
Cc1ccc2c(c1)c1ncnc(N3CCOCC3)c1n2C	-13.7%
CSc1cccc(NC(=O)CSc2nc3ccccc3o2)c1	-17.5%
Cc1cc(C)n(-c2nnc(C)n2/N=C/c2ccccc2OCc2ccccc2Cl)n1	34.5%
CCN(CC)S(=O)(=O)c1cccc(C(=O)Nc2nncs2)c1	-14.1%
Cc1ccc(S(=O)(=O)N2CCN(C(=O)COC(=O)COc3ccccc3)CC2)cc1	7.4%
COC(=O)c1ccccc1NC(=O)c1nc2nc(C)cc(C)n2n1	8.9%
